# Laboratory results taken from article PMC4336329 (PLoS ONE, 2015).
# The whole screen tested about 310,000 compounds, of which about 2,200 (0.71%) showed an effect of 50% or more. Effects have a minus sign here. The full list was thinned out, with strong results kept by preference.
# Target: human ether-à-go-go-related gene (hERG) potassium channel (human, UniProt Q12809)
# Assay: primary screen, population patch clamp on CHO cells stably expressing hERG; higher = less effect of the substance
# Chain of human ether-à-go-go-related gene (hERG) potassium channel (Q12809 whole entry, looked up): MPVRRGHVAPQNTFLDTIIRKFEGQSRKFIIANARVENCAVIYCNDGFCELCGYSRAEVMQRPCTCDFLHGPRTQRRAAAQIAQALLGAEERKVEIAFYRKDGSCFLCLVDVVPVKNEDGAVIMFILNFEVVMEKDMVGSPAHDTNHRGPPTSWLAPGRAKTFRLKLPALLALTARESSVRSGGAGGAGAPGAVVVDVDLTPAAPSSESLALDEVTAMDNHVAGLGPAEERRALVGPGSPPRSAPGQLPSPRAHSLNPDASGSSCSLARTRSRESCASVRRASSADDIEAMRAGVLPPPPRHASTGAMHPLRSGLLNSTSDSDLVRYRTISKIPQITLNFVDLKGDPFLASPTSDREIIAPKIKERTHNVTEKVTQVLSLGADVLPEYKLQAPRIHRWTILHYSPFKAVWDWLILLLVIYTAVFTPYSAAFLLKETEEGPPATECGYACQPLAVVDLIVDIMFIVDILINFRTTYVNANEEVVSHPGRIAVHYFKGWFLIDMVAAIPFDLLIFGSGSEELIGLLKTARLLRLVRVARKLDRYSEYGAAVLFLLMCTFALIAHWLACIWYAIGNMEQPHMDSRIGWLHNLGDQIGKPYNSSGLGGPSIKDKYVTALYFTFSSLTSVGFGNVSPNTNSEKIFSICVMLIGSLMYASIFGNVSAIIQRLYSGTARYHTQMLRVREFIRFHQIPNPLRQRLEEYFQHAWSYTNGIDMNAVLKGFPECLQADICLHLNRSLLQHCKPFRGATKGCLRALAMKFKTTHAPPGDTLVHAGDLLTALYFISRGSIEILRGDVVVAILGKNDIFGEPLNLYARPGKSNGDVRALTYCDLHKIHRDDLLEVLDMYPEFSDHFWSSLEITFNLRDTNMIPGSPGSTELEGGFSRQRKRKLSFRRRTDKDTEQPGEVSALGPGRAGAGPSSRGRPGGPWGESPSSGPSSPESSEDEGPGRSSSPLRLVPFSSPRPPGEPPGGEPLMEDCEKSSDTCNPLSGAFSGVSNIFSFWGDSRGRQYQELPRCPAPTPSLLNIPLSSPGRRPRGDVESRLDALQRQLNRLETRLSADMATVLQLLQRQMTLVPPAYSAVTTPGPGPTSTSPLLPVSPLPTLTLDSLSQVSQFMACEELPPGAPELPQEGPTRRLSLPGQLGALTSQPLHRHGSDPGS
row,Compound,"hERG current change (%, negative = inhibition) at 1uM [%]"
1,O=C1c2ccccc2C(O)(c2ccccc2)N1C1CC1 (stereo not shown),-8.45
2,Cc1cccc(NS(=O)(=O)c2cccs2)c1,10.7
3,CCc1cccc(CC)c1NC(=O)CN1C2CCCC1CC(NC(=O)Nc1cccc(OC)c1)C2 (stereo not shown),9.12
4,O=C(COC(=O)/C=C/c1ccccc1F)Nc1nnc(-c2ccccc2)o1,7.16
5,COc1ccc(NC(=O)CN2CC(c3ccccc3)CC2=O)cc1OC (stereo not shown),12.3
6,COc1ccc(NC2CCCN(C(=O)c3cccs3)C2)cc1 (stereo not shown),12.5
7,Cc1ccc(-n2nnnc2SCC(=O)NCC2(N3CCCCC3)CCCCC2)c(C)c1,-201
8,COc1ccc(N2C(=O)CC(N3CCN(C4CCc5ccccc5C4)CC3)C2=O)cc1 (stereo not shown),-37.7
9,CCOc1ccc(OCCCC(=O)ON=C(N)c2ccccc2C)cc1,2.24
10,Cc1ccc(C)c(N(C(=O)CNC(=O)c2ccco2)C(C(=O)NC2CCCCC2)c2ccncc2)c1 (stereo not shown),7.2
11,Cl.OC(COc1ccccc1)CN1C2=NCCCN2c2ccccc21 (stereo not shown),-54.6
12,COC(=O)c1ccc(CN2CCC(n3nccc3NC(=O)C3CC3)CC2)cc1,-6.68
13,CCOc1ccc(/C(O)=C2/C(=O)C(=O)N(CCCN3CCOCC3)C2c2ccc(F)cc2)cc1C (stereo not shown),16.5
14,O=C(CSc1nc2c(sc3ccccc32)c(=O)n1Cc1ccco1)NCC1CCCO1 (stereo not shown),-0.521
15,Cn1c(C(=O)NC2CCCCC2)cc2c(=O)n3ccccc3nc21,13.4
16,Cc1cc2nc(C3CCN(Cc4nnnn4Cc4ccccc4)CC3)[nH]c2cc1C,-50.7
17,Cc1c(C(=O)Nc2c(F)cccc2F)sc2ncnc(N3CCN(c4ccccc4)CC3)c12,4.01
18,Cc1ccc(NC(=O)/C(=C/c2cccs2)NC(=O)c2ccco2)cc1,17
19,Cc1cccc(NC(=O)CCN2CCN(C)CC2)c1.Cl,14.1
20,Oc1ccc(C[C@H]2CNCCN2CCc2cccc(F)c2)cc1,7.34
21,CCN(CC)c1ccc(NC(=O)CN2CCN(CC(=O)Nc3ccc(OC)cc3)CC2)cc1,-59.5
22,Cc1cc(NC(=O)Cn2nc([N+](=O)[O-])c(Br)c2C)no1,15.4

row,Compound,"hERG current change (%, negative = inhibition) at 1uM [%]"
1,O=C(NC1CCN(Cc2ccc(Cl)cc2Cl)CC1)c1ccccc1,-6.37
2,O=C(O)c1cccc(N/N=C(\N=Nc2ccccc2)c2ccccc2)c1,16.7
3,CCOC(=O)c1c(NC(=O)CN2CCOCC2)sc2c1CC(C)(C)OC2,11.7
4,O=C(Nc1nc(-c2ccc3c(c2)OCCO3)cs1)C1CCCC1,8.23
5,O=C(NNS(=O)(=O)c1ccc(F)cc1)c1ccccc1O,13.6
6,CC(=O)c1cccc(NC(=O)C2CCCN(S(=O)(=O)c3ccccc3)C2)c1 (stereo not shown),7.51
7,c1ccc2c(c1)CCCn1nnnc1-2,6.71
8,CCCc1[nH]n(-c2ccc(F)cc2)c(=O)c1C=Nc1cccc(F)c1,16.9
9,O=C(N/C(=C/c1cccs1)C(=O)N1CCCC1)c1ccccc1,14.4
10,COc1ccc(C2c3ccc(O)cc3Oc3ncn(Cc4ccco4)c(=N)c32)cc1 (stereo not shown),-43.5
11,CCOCCCNC(=S)Nc1cc(OCC)c(NC(=O)c2ccco2)cc1OCC,7.7
12,CN(C)CCN(Cc1ccc(Cl)cc1)c1ccccn1.Cl,-57.1
13,CN1CCC(CO)(Cc2ccccc2)CC1,4.74
14,O=C(CCc1nc(-c2ccccc2Cl)no1)NC1CCCC1,1.7
15,COC(=O)c1ccc(CNC(=O)COc2ccccc2Br)o1,12.4
16,COc1ccc(C(C)=O)cc1CN1C(=O)NC2(CCCCCCC2)C1=O,19.8
17,COc1ccc(CCNC(=O)Nc2ccc(F)cc2F)cc1OC,15.8
18,CCOc1ccc2nc(C)cc(Nc3ccc4c(c3)OCCO4)c2c1.Cl,-47
19,CCCn1c(N)c(N(CCOC)C(=O)c2ccc(F)cc2)c(=O)[nH]c1=O,12.9
20,Cc1ccc(CS(=O)(=O)c2ncn[nH]2)cc1,21
21,COCCNC(=O)c1cc2c(=O)n3cccc(C)c3nc2n1C,22.6
22,O=C(NC1CCCN(c2ccc(C(F)(F)F)cn2)C1)c1ccnc(Cl)c1 (stereo not shown),-9.21

row,Compound,"hERG current change (%, negative = inhibition) at 1uM [%]"
1,CC(CCc1ccccc1)NC(=O)C1CCCN(c2nnc(-n3cccc3)s2)C1 (stereo not shown),-7.23
2,O=C(CN1C(=O)C2CC=CCC2C1=O)N1CCN(c2ccc([N+](=O)[O-])cc2)CC1 (stereo not shown),-64.2
3,Cc1ccc(N(CC(O)CN2CCCCC2)S(=O)(=O)c2ccc(C)cc2)cc1 (stereo not shown),12.8
4,CCc1ccc(NC(=S)N(CCN2CCCCC2)Cc2ccco2)cc1,-34.7
5,Cc1oc(-c2ccc(Cl)cc2)nc1CN1CCCC(C(=O)NCc2ccco2)C1 (stereo not shown),-56.4
6,CCOC(=O)CSC1=NC(=O)/C(=C/c2ccc(Br)cc2)S1,9.71
7,CCN(Cc1ccc(NC(C)=O)cc1)CC1CCCN(CCc2cccc(F)c2)C1 (stereo not shown),9.42
8,O=C(CN1CCCC1=O)NC1C2CC3CC(C2)CC1C3 (stereo not shown),9.69
9,COc1ccc(CCNC(=O)c2cc3c(=O)n4ccccc4nc3n(C3CCCCC3)c2=N)cc1,-67.6
10,CCOC(=O)c1cnc(-n2nc(C)cc2C)nc1NNc1nc(-c2ccccc2)cc(-c2ccccc2)n1,-1.53
11,CCCCNC(C(=O)Nc1ccc([N+](=O)[O-])cc1Br)c1ccccc1 (stereo not shown),10.5
12,CCN1/C(=C/c2ccc3ccccc3[n+]2CC)C=Cc2ccccc21.[Cl-],-89.5
13,Cc1csc2nc(NC(=O)c3ccccc3)sc(=O)c12,8.93
14,CCOc1ccccc1CNCCc1ccc2c(c1)OCO2.Cl,1.75
15,CCCCn1c(N)c(N(CCC(C)C)C(=O)C2=COCCO2)c(=O)[nH]c1=O,5.25
16,CC1CCN(CCCCOc2ccc([N+](=O)[O-])cc2)CC1,-77.8
17,CCNC(=O)N1CCN(CCCC(c2ccc(F)cc2)c2ccc(F)cc2)CC1.Cl,-90.3
18,Cc1cccc(C)c1NC(=O)CNC(=O)c1ccc(N2CCCC2)c([N+](=O)[O-])c1,-2.53
19,Cc1ccc(NC(=S)NNC(=O)Cn2nc(C(F)F)cc2C(F)F)cc1,13.6
20,O=C(CSc1nnc(-c2cccnc2)n1-c1ccccc1)Nc1ccccc1,-44.9
21,COc1ccccc1CN1CCCC(C(=O)c2ccccc2SC)C1 (stereo not shown),-27.3
22,CCCC(c1nnnn1C1CCCCC1)N1CCN(C2CCCC2)CC1.Cl (stereo not shown),-16.6

row,Compound,"hERG current change (%, negative = inhibition) at 1uM [%]"
1,Cc1cc(OCC(=O)N2CCC(C(=O)O)(c3ccccc3)CC2)c2c(C)c(C)c(=O)oc2c1,4.94
2,CCOC(=O)C1(Cc2cccc(F)c2)CCN(CCCn2cccn2)CC1,-51.2
3,Cn1c(Cn2nnc(-c3ccccc3)n2)nnc1SCc1ccccc1Cl,5.26
4,CC(C)c1ccc(NC(=O)c2ccc(NC3=NC4CS(=O)(=O)CC4S3)cc2)cc1 (stereo not shown),-0.0656
5,Cc1ccc(Cn2nnnc2CN2CCC(c3nc4ccc(Cl)cc4[nH]3)CC2)cc1,4.97
6,O=C(Nc1ccccc1SCC1CSc2nc3ccccc3c(=O)n21)c1cccc(Cl)c1 (stereo not shown),-49.6
7,CCN1CCN(c2nc(Nc3cccc(OC)c3)nc(N)c2[N+](=O)[O-])CC1,-60.6
8,COc1cccc(NC(=O)CN2C(=O)COc3ccc(Cl)cc32)c1,8.19
9,Cc1ccc2[nH]c3c(=O)n(CCC4=CCCCC4)cnc3c2c1,11
10,Cc1cc(C(=O)N2CCN(c3ccc([N+](=O)[O-])cc3)CC2)co1,-64.7
11,Cc1ccc(CN2CCN(Cc3ccc(-n4cccn4)cc3)CC2CCO)cc1 (stereo not shown),-65.5
12,Cc1c(C)c2ccc(OC(C)C(=O)NC3CCN(Cc4ccccc4)CC3)cc2oc1=O (stereo not shown),-17.2
13,COc1cc(NC(=O)CN2CCCCCC2)cc(OC)c1,13.5
14,Cc1ccc(-n2c(SCC(N)=O)nnc2-c2ccccn2)cc1C,13
15,COc1ccc(NC(=O)CS(=O)(=O)c2ccc(F)cc2)cc1,10.6
16,COc1ccc(F)cc1C(=O)C1CCCN(Cc2cccn2-c2cccnc2)C1 (stereo not shown),5.09
17,COCc1ccc(C(=O)N(C)CC2CCCN(CCc3ccccc3F)C2)o1 (stereo not shown),-11.7
18,O=S(=O)(c1ccccc1)N(CC(O)COc1ccccc1)c1ccccc1 (stereo not shown),7.47
19,CN1CCN(CC2(O)CCN(S(=O)(=O)c3ccc(Cl)cc3)CC2)CC1,-9.27
20,COc1ccc(S(=O)(=O)NC2CCCCC2)cc1C(=O)N1CCCCC1,0.2
21,Cc1ccc(C(=O)N/C(=C\c2ccc(F)cc2)C(=O)NCCCn2ccnc2)cc1,-85.1
22,Cc1ccc2c(c1)c1c(c(=O)n(-c3ccccc3C)c(=O)n1CC(=O)NCC1CCCO1)n2C (stereo not shown),0.188
